The supplement of paper PMC6555819

How the values were obtained:
Experiment in all cases: PBM binding z-score (relative to random genomic background probes); higher = stronger binding; sequences stand for … in GC…GCGATTGACAGCGTAGAATGAAGG
[1] = test system: FXR:RXRa (NR concentration 270 nM, RXRa partner concentration 90 nM)
In short: (§1)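 Custom Agilent 4×180K protein-binding microarrays carried double-stranded probes, each with a 34-nt variable region. These regions held direct-repeat seeds, single-nucleotide variants, half-site ablations and random human genomic background sequences. Ligand-free nuclear receptor dimers were incubated on the arrays for 1 h, antibodies against each partner (one per run) detected binding, and scanned fluorescence was regression-normalized. Binding z-scores take the random background probes as reference.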

[2] = test system: LXRa:RXRa (NR concentration 270 nM, RXRa partner concentration 90 nM)
In short: as §1

[3] = test system: LXRa homodimer (NR concentration 270 nM)
In short: as §1

[4] = test system: LXRb:RXRa (NR concentration 270 nM, RXRa partner concentration 90 nM)
In short: as §1

[5] = test system: LXRb homodimer (NR concentration 270 nM)
In short: as §1

[6] = test system: PPARa:RXRa (NR concentration 270 nM, RXRa partner concentration 90 nM)
In short: as §1

[7] = test system: PPARg:RXRa (NR concentration 180 nM, RXRa partner concentration 90 nM)
In short: as §1

[8] = test system: PPARg:RXRa 270nM:90nM, anti-RXR (NR concentration 270 nM, RXRa partner concentration 90 nM)
In short: as §1

[9] = test system: PPARg:RXRa 30nM:10nM, anti-RXR (NR concentration 30 nM, RXRa partner concentration 10 nM)
In short: as §1

[10] = test system: PPARg:RXRa 90nM:30nM, anti-RXR (NR concentration 90 nM, RXRa partner concentration 30 nM)
In short: as §1

[11] = test system: PPARg:RXRa DBDmut IVT, anti-RXR (DBD mutation: RXRa K156A/R161A, NR concentration 270 nM, RXRa partner concentration 90 nM)
In short: as §1

[12] = test system: PPARg:RXRa IVT, anti-PPARg (NR concentration 270 nM, RXRa partner concentration 90 nM)
In short: as §1

[13] = test system: PPARg DBDmut:RXRa IVT, anti-PPARg (DBD mutation: PPARg1 K132A/R137A, NR concentration 270 nM, RXRa partner concentration 90 nM)
In short: as §1

[14] = test system: PPARg DBDmut IVT, anti-PPARg (DBD mutation: PPARg1 K132A/R137A, NR concentration 270 nM)
In short: as §1

[15] = test system: PPARg homodimer (NR concentration 180 nM)
In short: as §1

[16] = test system: PXR:RXRa (NR concentration 270 nM, RXRa partner concentration 90 nM)
In short: as §1

[17] = test system: PXR homodimer (NR concentration 270 nM)
In short: as §1

[18] = test system: RARa:RXR (NR concentration 270 nM, RXRa partner concentration 90 nM)
In short: as §1

[19] = test system: RARa homodimer (NR concentration 270 nM)
In short: as §1

[20] = test system: RARb:RXRa (NR concentration 270 nM, RXRa partner concentration 90 nM)
In short: as §1

Sequence	PBM binding z-score [1]	PBM binding z-score [2]	PBM binding z-score [3]	PBM binding z-score [4]	PBM binding z-score [5]	PBM binding z-score [6]	PBM binding z-score [7]	PBM binding z-score [8]	PBM binding z-score [9]	PBM binding z-score [10]	PBM binding z-score [11]	PBM binding z-score [12]	PBM binding z-score [13]	PBM binding z-score [14]	PBM binding z-score [15]	PBM binding z-score [16]	PBM binding z-score [17]	PBM binding z-score [18]	PBM binding z-score [19]	PBM binding z-score [20]
CAAACTAGGTCACGAAAGGTAAAAGTCGAATGAC	5.18	4.51	0.678	3	0.18	5.71	9.74	7.96	6.05	7.49	8.36	9.37	5.06	2.46	2.6	3.12	0.438	3.69	1.43	4.33
CCTACTGGGCTACGAAAGGTCATTGATTCAGTGA	3.53	6.04	6.54	4.66	0.251	4.28	2.77	4.36	2.08	3.64	3.98	3.65	-0.45	0.321	3.32	5.08	1.74	5.44	0.708	3.88
TTACCAAGGTGAAGATCGTTGATCCCTCTGTAGA	0.339	0.08	-0.422	0.141	-0.815	1.14	0.457	0.958	0.156	0.575	1.37	1.92	0.401	0.0725	0.177	0.123	-0.895	0.533	-0.66	1.26
ACTCGTTGGTCAGCTGAGGTCACACACAATTCGG	3.88	3.44	2.55	3.61	0.51	3.65	1.26	1.84	0.425	1.25	0.747	2.05	-0.129	0.631	3.13	5.42	1.8	4.47	1.77	3.58
ACAGACAGCTGATGAAGGTAACTCAGGCTATCAT	-0.294	-0.43	-0.191	-0.692	-0.451	-0.305	0.649	-0.383	-0.233	0.0374	-0.796	-0.158	0.246	0.14	0.00151	-0.216	-0.158	0.0124	0.287	-0.232
ACTATTAGCTGACTTAGGGCAACCGATACGACGC	0.00773	-0.128	0.194	-0.149	0.546	-0.0754	0.886	0.11	-0.102	0.0192	0.43	0.75	1.05	1.38	0.825	-0.173	-0.168	0.142	1.14	0.676
TAGCCTAGGTCATGCGGGCCAGTATTGTGTCGGC	3.83	2.94	0.0608	1.71	-0.269	3.48	1.84	2.13	0.0531	1.17	1.92	3.17	-0.152	-1.19	0.001	1.34	-0.847	1.82	-1.27	3.69
GCTAGCAGGCCATTTGGGTCACTCTATGACGGGC	0.0268	-0.16	-0.53	-0.351	-0.817	0.925	0.594	0.327	-0.547	-0.167	2.04	2.04	-0.319	-0.713	-0.345	0.138	-0.0419	0.546	-0.641	1.27
TCTTGTAGATCAACAGGAGGTTAAGAGAGATCGA	-0.193	1.14	-0.121	0.527	-0.544	1.3	0.126	1.38	2.38	1.73	1.53	0.53	0.135	-0.105	-0.206	0.838	-0.445	0.613	-0.275	0.493
AGAATGAGGTTATACGTAGCTCAGGGAAGAAAGT	1.61	1.23	-0.204	1.05	-0.347	2.86	1.46	1.95	0.439	1.23	3.72	1.8	0.808	0.83	0.431	0.653	0.0212	1.15	0.35	1.11
ATATGTAGGTTATCGGGTCATTCACTTTGCGCAT	3.3	3.17	2.13	3.23	1.51	5.02	7.09	6.26	3.66	5.87	7.73	7.65	4.35	2.87	2.48	3.44	1.07	4.15	2.17	2.64
TCTATTAGTTGAAGGGCAACCTACGAGTCCGTTT	0.82	0.87	0.394	0.789	0.451	0.702	0.121	1.88	3.44	2.53	2.23	0.488	0.411	0.817	1.5	0.858	1.18	0.893	1.08	1.57
GTACCAAGGTGAATAGGTCGATGATGAGTAGGCG	0.682	0.499	-0.251	0.484	-0.293	1.89	1.69	1.53	0.803	1.28	1.55	2.61	0.551	-0.172	1.08	0.477	0.109	1.13	0.983	2.01
CTCGAAAGGTCGGTTGAGGTGAGTATCCGGATAA	2.5	1.81	-0.338	1.44	0.0486	2.71	0.0243	1.33	-0.0688	0.975	0.135	0.893	-0.0361	-0.258	1.02	2.98	-0.135	2.21	-0.322	3.18
